According to the supplement of paper PMC11219838:
Unmarked numbers belong to inactive results.

How the values were obtained:
Details in all cases: 60 µM; 5 days; temperature: 20 °C
Meloidogyne hapla J2 = assay: proportion of mobile M. hapla J2 relative to DMSO control (fraction of DMSO control); higher = more viable, less nematicidal, active = 0.7 or less
Method in brief: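 About 25 M. hapla J2 were added per 96-well well in distilled water, and compound was pinned to 60 µM final (0.6% v/v DMSO). Sealed plates were shaken at 200 rpm for 5 days at 20 °C, then 2 µL 1 M NaOH was added before microscopic mobility scoring. Mobility was divided by the mean of eight DMSO wells on the same plate, and two biological replicates were averaged.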

[1] = tested on: Caenorhabditis elegans dauer (daf-2(e1370)); assay: proportion of mobile C. elegans dauer larvae relative to DMSO control (fraction of DMSO control); higher = more viable, less nematicidal, active = 0.63 or less; extreme values may be limits of the assay
Method in brief: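 Synchronized C. elegans daf-2(e1370) larvae were held at 25 °C for 48 h on MYOB plates with E. coli OP50 to form dauers, and about 20 dauers were added per 96-well well in liquid NGM. Compound was pinned to 60 µM final (0.6% v/v DMSO), and sealed plates were shaken at 200 rpm for 5 days at 20 °C. The proportion of mobile worms was scored under a dissection microscope relative to DMSO controls and averaged over two biological replicates.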

Ditylenchus dipsaci = assay: proportion of mobile D. dipsaci (mixed stage) relative to DMSO control (fraction of DMSO control); higher = more viable, less nematicidal, active = 0.86 or less; extreme values may be limits of the assay
Method in brief: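 D. dipsaci were grown on pea plants in Gamborg B-5 agar and extracted through a filter funnel into water, and about 20 worms were added per 96-well well in distilled water. Compound was pinned to 60 µM final (0.6% v/v DMSO), and sealed plates were shaken at 200 rpm for 5 days at 20 °C. After 2 µL 1 M NaOH was added, mobile worms were scored microscopically. Mobility was expressed relative to DMSO controls and averaged over two biological replicates.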

Q: What does the source list for Clc1ccc(CSc2nnc(-c3ccc(Cl)cc3)o2)cc1?
A: proportion of mobile M. hapla J2 (Meloidogyne hapla J2): 0.914; proportion of mobile C. elegans dauer larvae [1]: 1; proportion of mobile D. dipsaci (Ditylenchus dipsaci): 1

Q: Which results are given for CC(Oc1ccc(C(C)(C)C)cc1)c1nc(-c2ccncc2)no1 (stereo unspecified)?
A: proportion of mobile M. hapla J2 (Meloidogyne hapla J2): 0.856; proportion of mobile C. elegans dauer larvae [1]: 1; proportion of mobile D. dipsaci (Ditylenchus dipsaci): 1

Q: How did the “proportion of mobile M. hapla J2” value (Meloidogyne hapla J2) turn out when COc1ccc(-c2noc(-c3ccc(Cl)cc3)n2)cc1 was run?
A: Its value is 0.983.

Q: What about the “proportion of mobile C. elegans dauer larvae” value [1] of the same compound?
A: Its value is 0.778.

Q: And the “proportion of mobile D. dipsaci” value (Ditylenchus dipsaci)?
A: Its value is 1.

Q: With Cc1[nH]c2ccc(-c3nnc(SCC(=O)NCc4ccc(F)cc4)o3)cc2c1C as the compound, how does the “proportion of mobile M. hapla J2” value (Meloidogyne hapla J2) read?
A: The value was 0.865.

Q: And the “proportion of mobile C. elegans dauer larvae” value [1]?
A: Its value is 1.

Q: What about the “proportion of mobile D. dipsaci” value (Ditylenchus dipsaci) of the same compound?
A: The value was 1.

Q: How did the “proportion of mobile M. hapla J2” value (Meloidogyne hapla J2) turn out when COc1ccc(-c2noc(COc3ccc(F)cc3)n2)cc1 was run?
A: Its value is 0.891.

Q: And the “proportion of mobile C. elegans dauer larvae” value [1]?
A: The value was 1.

Q: And the “proportion of mobile D. dipsaci” value (Ditylenchus dipsaci)?
A: Its value is 1.

Q: How did the “proportion of mobile M. hapla J2” value (Meloidogyne hapla J2) turn out when NC(=O)COc1ccccc1-c1nc(-c2ccccc2Cl)no1 was run?
A: The value was 0.851.

Q: What about the “proportion of mobile C. elegans dauer larvae” value [1] of the same compound?
A: The value was 1.

Q: What about the “proportion of mobile D. dipsaci” value (Ditylenchus dipsaci) of the same compound?
A: Its value is 1.

Q: What does the source list for O=C(Nc1ccccc1-c1nc(-c2cccnc2)no1)c1cccc(Cl)c1?
A: proportion of mobile M. hapla J2 (Meloidogyne hapla J2): 0.837; proportion of mobile C. elegans dauer larvae [1]: 1; proportion of mobile D. dipsaci (Ditylenchus dipsaci): 1

Q: What does the source list for Clc1ccc(SCc2nc(-c3ccccc3)no2)cc1?
A: proportion of mobile M. hapla J2 (Meloidogyne hapla J2): 0.783; proportion of mobile C. elegans dauer larvae [1]: 0.59 (active); proportion of mobile D. dipsaci (Ditylenchus dipsaci): 1

Q: Which results are given for COC(=O)c1ccc(CSc2nnc(-c3ccc(OC)cc3)o2)cc1?
A: proportion of mobile M. hapla J2 (Meloidogyne hapla J2): 1.02; proportion of mobile C. elegans dauer larvae [1]: 1; proportion of mobile D. dipsaci (Ditylenchus dipsaci): 1

Q: For CN(C)c1ccc(-c2nnc(SCc3ccccc3)o2)cc1, which “proportion of mobile M. hapla J2” value (Meloidogyne hapla J2) is on record?
A: Its value is 0.991.

Q: And the “proportion of mobile C. elegans dauer larvae” value [1]?
A: The value was 1.

Q: And the “proportion of mobile D. dipsaci” value (Ditylenchus dipsaci)?
A: Its value is 1.

Q: Which results are given for CCOc1ccccc1-c1nnc(SCC(=O)c2ccccc2)o1?
A: proportion of mobile M. hapla J2 (Meloidogyne hapla J2): 1.01; proportion of mobile C. elegans dauer larvae [1]: 1; proportion of mobile D. dipsaci (Ditylenchus dipsaci): 1

Q: For N#Cc1ccccc1CSc1nnc(-c2ccco2)o1, which “proportion of mobile M. hapla J2” value (Meloidogyne hapla J2) is on record?
A: The value was 0.859.

Q: And the “proportion of mobile C. elegans dauer larvae” value [1]?
A: The value was 0.85.

Q: And the “proportion of mobile D. dipsaci” value (Ditylenchus dipsaci)?
A: Its value is 1.
